Screens (PubChem BioAssay)
USP17 inh – inhibitors of human USP17 deubiquitinase; Ubiquitin carboxyl-terminal hydrolase 17-like protein 5 (Homo sapiens), A8MUK1; purified USP17, Ub-rhodamine cleavage fluorescence, 3 h; inhibition, % at 50 µM; actives 6.5% (n = 47,000); AID 1645855, 2021
Target sequence (A8MUK1 whole entry, looked up): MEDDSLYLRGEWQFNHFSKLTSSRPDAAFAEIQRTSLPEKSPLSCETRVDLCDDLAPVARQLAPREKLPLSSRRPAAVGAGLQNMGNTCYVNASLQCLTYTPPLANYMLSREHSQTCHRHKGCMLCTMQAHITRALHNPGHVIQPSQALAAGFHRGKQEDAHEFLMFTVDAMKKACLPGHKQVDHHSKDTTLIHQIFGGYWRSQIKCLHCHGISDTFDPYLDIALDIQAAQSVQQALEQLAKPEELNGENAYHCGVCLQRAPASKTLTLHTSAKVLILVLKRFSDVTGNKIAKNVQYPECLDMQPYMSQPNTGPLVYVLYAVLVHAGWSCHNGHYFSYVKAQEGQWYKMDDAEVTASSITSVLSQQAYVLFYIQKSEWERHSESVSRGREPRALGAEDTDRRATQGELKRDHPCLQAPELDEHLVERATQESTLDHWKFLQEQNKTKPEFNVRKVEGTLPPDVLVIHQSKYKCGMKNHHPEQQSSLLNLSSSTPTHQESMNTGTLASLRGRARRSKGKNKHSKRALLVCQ
USP28 block – inhibitors of human USP28 deubiquitinase; Ubiquitin carboxyl-terminal hydrolase 28 (Homo sapiens), Q96RU2; purified USP28, Ub-rhodamine cleavage fluorescence, 30 min; inhibition, % at 25 µM; actives 3% (n = 47,000)
USP30 block – inhibitors of human USP30 deubiquitinase; Ubiquitin carboxyl-terminal hydrolase 30 (Homo sapiens), Q70CQ3; purified USP30, Ub-rhodamine cleavage fluorescence; inhibition, % at 25 µM; actives 5.3% (n = 47,000); AID 1645860, 2021
USP10 block – inhibitors of human USP10 deubiquitinase; Ubiquitin carboxyl-terminal hydrolase 10 (Homo sapiens), Q14694; purified USP10, Ub-rhodamine fluorescence, 60 min; inhibition, % at 20 µM; actives 1.1% (n = 47,000); AID 1645856, 2021
USP8 inh – inhibitors of human USP8 deubiquitinase; Ubiquitin carboxyl-terminal hydrolase 8 (Homo sapiens), P40818; purified USP8, Ub-rhodamine cleavage fluorescence, 30 min; inhibition, % at 20 µM; actives 4.2% (n = 47,000); AID 1645853, 2021
A number is an active result. An excerpt weighted towards active compounds, which were near 14% of everything screened. No stated cut-off is given here; in the data, active means inhibition above about 30%; inactive means the rest.

`O=C(c1cc(-c2ccccc2)nc2ccc(Br)cc12)N1CCC(Cc2ccccc2)CC1` gave USP17 inh inactive, USP28 block inactive, USP30 block inactive, USP10 block inactive and USP8 inh inactive.
For CCc1ccc(C(=O)Nc2ccc(OC)c(OC)c2)cc1 the results were USP17 inh inactive, USP28 block inactive, USP30 block inactive, USP10 block inactive and USP8 inh inactive.
COCCCn1c(=O)[nH]c(=O)c2c(N)c(C(=O)c3ccc(OC)c(OC)c3)sc21 was read as USP17 inh inactive, USP28 block inactive, USP30 block inactive, USP10 block inactive and USP8 inh inactive.
Screening COc1ccc2nc(SCC(=O)Nc3ccc(NC(C)=O)cc3)c(C)cc2c1 returned USP17 inh 59, USP28 block inactive, USP30 block inactive, USP10 block inactive and USP8 inh 69.
`CN(C)C(=O)c1ccc(Nc2nc(-c3cccnc3)nc3ccccc23)cc1` gave USP17 inh 37, USP28 block inactive, USP30 block inactive, USP10 block inactive and USP8 inh inactive.
`Cc1cc(-c2cncnc2C2CCN(C(=O)C3CC3)CC2)on1` gave USP17 inh inactive, USP28 block inactive, USP30 block inactive, USP10 block inactive and USP8 inh inactive.
For COc1ccc(C(=O)NCCCCN2CCN(c3ncccc3C(F)(F)F)CC2)cc1 the results were USP17 inh inactive, USP28 block inactive, USP30 block inactive, USP10 block inactive and USP8 inh inactive.
`CC(Nc1ccc(Oc2ccccc2)cc1)C(=O)Nc1cccc(C#N)c1` (centres undefined) gave USP17 inh 37, USP10 block inactive and USP8 inh inactive.
For Cc1ccccc1NC(=O)c1c(C)sc2c(=O)n(C(C)C)cnc12 the results were USP17 inh 32, USP28 block inactive, USP30 block inactive, USP10 block inactive and USP8 inh inactive.
`COc1cccc2c1OCC(C(=O)NCc1ccc(F)cc1)=C2` gave USP17 inh inactive, USP28 block 50.6, USP30 block inactive, USP10 block inactive and USP8 inh inactive.
For CCn1c(Cn2cccn2)nc2cc(NC(=O)C3CCCCC3)ccc21 the results were USP17 inh inactive, USP28 block 38, USP30 block inactive, USP10 block inactive and USP8 inh inactive.
`CCOc1nccnc1NC1CCN(C(=O)c2ccn(CC)n2)CC1` gave USP17 inh inactive, USP28 block inactive, USP30 block inactive, USP10 block inactive and USP8 inh inactive.
`CCOc1ccc(NC(=O)C2CCN(S(=O)(=O)c3cccnc3)CC2)cc1` gave USP17 inh inactive, USP28 block inactive, USP30 block inactive, USP10 block inactive and USP8 inh inactive.
O=C(Nc1ccc(Cl)cc1)C1C2C=CC3(O2)C1C(=O)N(C1CC1)C3C(=O)NC1CCCCC1 (centres undefined) was read as USP17 inh 36.3, USP28 block inactive, USP30 block inactive, USP10 block inactive and USP8 inh inactive.
For CN(Cc1ccccc1)C(=O)Cn1c(=O)[nH]c2c(-c3ccccc3F)c[nH]c2c1=O the results were USP17 inh inactive, USP28 block inactive, USP30 block inactive, USP10 block inactive and USP8 inh inactive.
CC(C)(C)OC(=O)NCc1ccc(C(=O)Nc2ccc(Cl)cn2)cc1 was read as USP17 inh inactive, USP28 block inactive, USP30 block 34, USP10 block inactive and USP8 inh inactive.
For c1cnc(-c2nc(-c3ccc(-c4csc(C5CC5)n4)cc3)no2)cn1 the results were USP17 inh inactive, USP28 block inactive, USP30 block inactive, USP10 block inactive and USP8 inh inactive.
Screening Cc1c(C(=O)Nc2ccc3c(c2)N(C)C(=O)CO3)oc2ccc(F)cc12 returned USP17 inh inactive, USP28 block inactive, USP30 block inactive, USP10 block inactive and USP8 inh inactive.
CC(NC(=O)c1ccc(Oc2ccccc2)cc1)c1ccc(Cl)c(Cl)c1 (centres undefined) was read as USP17 inh inactive, USP28 block inactive, USP30 block inactive, USP10 block inactive and USP8 inh inactive.
For Cc1cc(C)cc(-n2ccn3cc(-c4cccc(Cl)c4)nc3c2=O)c1 the results were USP17 inh 45, USP28 block inactive, USP30 block inactive, USP10 block inactive and USP8 inh inactive.
Screening Cc1nc2ccccc2c(=O)n1Cc1ccc(-c2ccccc2)cc1 returned USP17 inh 51, USP28 block inactive, USP30 block inactive, USP10 block inactive and USP8 inh inactive.
Screening Cc1ccc(C(=O)N2CCC3(CC2)Nc2cccnc2NC3=NCc2ccccc2)cn1 returned USP17 inh inactive, USP28 block inactive, USP30 block inactive, USP10 block inactive and USP8 inh inactive.
For CC(C)CC(=O)N1CCCC1c1nc2ccccc2s1 (centres undefined) the results were USP17 inh inactive, USP28 block inactive, USP30 block inactive, USP10 block inactive and USP8 inh inactive.
O=C(CSc1cn(Cc2ccccc2Cl)c2ccccc12)N1CCOCC1 was read as USP17 inh inactive, USP28 block inactive, USP30 block 37, USP10 block inactive and USP8 inh inactive.
CC(C)c1ccc(C(C)NC(=O)c2cccc(N(C)C)c2)cc1 (centres undefined) was read as USP17 inh 39, USP28 block inactive, USP30 block inactive, USP10 block inactive and USP8 inh inactive.
For COc1cccc(CC(NC(C)=O)C(=O)NC2CCN(c3nc(OC)nc(OC)n3)CC2)c1 (centres undefined) the results were USP17 inh inactive, USP28 block inactive, USP30 block inactive, USP10 block inactive and USP8 inh inactive.
`COc1ccc(-c2cc3nc([C@H](C)NC(=O)CC4CCCC4)nn3cn2)cc1` gave USP17 inh inactive, USP28 block inactive, USP30 block inactive, USP10 block inactive and USP8 inh inactive.
For O=S1(=O)C[C@H](NCc2ccc(F)cc2)[C@@H](S(=O)(=O)c2ccccc2)C1 the results were USP17 inh inactive, USP28 block inactive, USP30 block inactive, USP10 block inactive and USP8 inh inactive.
Screening Cc1nn(-c2ccccc2)c2[nH]c(=O)c(CNC(C)c3cccs3)cc12 (centres undefined) returned USP17 inh inactive, USP28 block inactive, USP30 block inactive, USP10 block inactive and USP8 inh 30.
`O=C(Nc1ccc(Br)c(C(=O)c2ccccc2)c1)c1ccc(S(=O)(=O)N2CCc3ccccc3C2)cc1` gave USP17 inh inactive, USP28 block inactive, USP30 block inactive, USP10 block inactive and USP8 inh inactive.
For COc1cccc(C2CC(c3ccc(F)cc3)=NC3(CCN(C)CC3)N2)c1O (centres undefined) the results were USP17 inh inactive, USP28 block inactive, USP30 block inactive, USP10 block inactive and USP8 inh 40.9.
